{"source": "PubChem BioAssay AID624325", "about": "(Sanford-Burnham Center for Chemical Genomics, 2012)", "note": "In all, about 2,300 compounds went through this assay and about 1,000 (43%) were called active. So high a share suggests a set chosen from earlier hits. Not all results are given here. Values without a mark were called inactive.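 How the source made its calls: active means compounds inhibiting the enzyme by at least 50% at 15 µM in any one of the replicates; inactive means the rest.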"}
{"biological_target": "Fatty acid synthase (Homo sapiens) (UniProt P49327)", "sequence (P49327 whole entry, looked up, the tested form may be a part)": "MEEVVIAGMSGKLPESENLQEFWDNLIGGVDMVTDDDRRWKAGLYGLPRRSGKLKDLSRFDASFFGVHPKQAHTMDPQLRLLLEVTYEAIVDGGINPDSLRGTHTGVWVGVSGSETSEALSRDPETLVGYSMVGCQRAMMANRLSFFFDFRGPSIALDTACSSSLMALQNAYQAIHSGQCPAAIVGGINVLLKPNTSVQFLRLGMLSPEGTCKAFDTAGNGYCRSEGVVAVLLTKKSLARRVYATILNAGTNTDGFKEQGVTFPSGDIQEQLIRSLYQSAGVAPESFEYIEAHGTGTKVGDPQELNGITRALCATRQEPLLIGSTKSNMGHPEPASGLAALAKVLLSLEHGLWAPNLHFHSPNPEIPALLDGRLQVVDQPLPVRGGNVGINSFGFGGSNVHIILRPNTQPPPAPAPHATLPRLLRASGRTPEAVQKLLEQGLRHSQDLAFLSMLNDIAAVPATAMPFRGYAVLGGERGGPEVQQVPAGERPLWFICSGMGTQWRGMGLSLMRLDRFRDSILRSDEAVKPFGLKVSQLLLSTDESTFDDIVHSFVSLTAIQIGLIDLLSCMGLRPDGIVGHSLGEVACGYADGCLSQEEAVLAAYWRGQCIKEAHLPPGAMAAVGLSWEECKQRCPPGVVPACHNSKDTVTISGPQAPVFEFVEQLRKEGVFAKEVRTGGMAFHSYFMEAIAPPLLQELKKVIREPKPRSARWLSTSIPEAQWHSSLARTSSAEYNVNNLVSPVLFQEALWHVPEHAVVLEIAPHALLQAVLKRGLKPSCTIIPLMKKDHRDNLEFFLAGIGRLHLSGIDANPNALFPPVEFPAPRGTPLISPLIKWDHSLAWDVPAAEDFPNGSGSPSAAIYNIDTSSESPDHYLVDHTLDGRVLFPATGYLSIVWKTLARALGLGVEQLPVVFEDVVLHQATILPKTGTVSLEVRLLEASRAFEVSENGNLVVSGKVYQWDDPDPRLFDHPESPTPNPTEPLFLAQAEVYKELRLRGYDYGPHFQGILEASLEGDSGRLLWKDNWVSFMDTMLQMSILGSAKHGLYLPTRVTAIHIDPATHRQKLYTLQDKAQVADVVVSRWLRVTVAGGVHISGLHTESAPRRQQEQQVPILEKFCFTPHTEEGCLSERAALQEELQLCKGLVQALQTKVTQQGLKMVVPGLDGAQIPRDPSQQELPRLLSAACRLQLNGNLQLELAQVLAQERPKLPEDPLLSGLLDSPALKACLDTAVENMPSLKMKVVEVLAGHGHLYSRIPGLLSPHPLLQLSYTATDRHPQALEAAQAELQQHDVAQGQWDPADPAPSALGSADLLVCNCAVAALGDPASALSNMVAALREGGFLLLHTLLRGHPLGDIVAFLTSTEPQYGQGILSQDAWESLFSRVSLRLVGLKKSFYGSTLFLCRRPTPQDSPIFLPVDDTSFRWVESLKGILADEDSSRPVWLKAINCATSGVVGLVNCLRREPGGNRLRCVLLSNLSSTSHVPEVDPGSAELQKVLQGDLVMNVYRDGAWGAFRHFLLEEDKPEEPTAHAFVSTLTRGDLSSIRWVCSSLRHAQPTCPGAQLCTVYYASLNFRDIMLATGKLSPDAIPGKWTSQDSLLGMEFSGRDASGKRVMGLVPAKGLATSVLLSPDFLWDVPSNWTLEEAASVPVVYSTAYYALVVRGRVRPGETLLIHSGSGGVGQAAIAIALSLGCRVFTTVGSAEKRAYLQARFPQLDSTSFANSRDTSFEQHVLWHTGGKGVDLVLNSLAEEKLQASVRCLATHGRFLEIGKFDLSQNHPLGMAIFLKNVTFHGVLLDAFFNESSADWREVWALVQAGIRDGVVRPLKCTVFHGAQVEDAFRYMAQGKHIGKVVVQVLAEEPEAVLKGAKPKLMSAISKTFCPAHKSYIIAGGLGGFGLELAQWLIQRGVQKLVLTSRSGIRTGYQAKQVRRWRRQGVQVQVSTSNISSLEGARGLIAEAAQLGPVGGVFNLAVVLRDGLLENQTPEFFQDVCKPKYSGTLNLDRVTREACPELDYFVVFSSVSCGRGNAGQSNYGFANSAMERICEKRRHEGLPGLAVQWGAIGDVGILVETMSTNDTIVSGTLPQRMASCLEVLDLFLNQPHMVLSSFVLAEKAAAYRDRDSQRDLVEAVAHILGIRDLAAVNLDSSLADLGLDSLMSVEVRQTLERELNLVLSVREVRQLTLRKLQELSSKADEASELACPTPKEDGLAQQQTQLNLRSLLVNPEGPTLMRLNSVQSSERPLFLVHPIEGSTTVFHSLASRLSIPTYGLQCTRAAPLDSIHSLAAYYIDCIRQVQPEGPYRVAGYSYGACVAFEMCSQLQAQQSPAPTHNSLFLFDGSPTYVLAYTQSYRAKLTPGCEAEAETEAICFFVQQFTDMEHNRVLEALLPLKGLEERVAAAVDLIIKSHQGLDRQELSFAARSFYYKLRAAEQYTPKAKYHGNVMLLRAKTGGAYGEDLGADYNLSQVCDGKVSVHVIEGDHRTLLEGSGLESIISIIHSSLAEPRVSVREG", "assay": "FAS thioesterase domain inhibitors, confirmation, biochemical, fluorescence intensity, single concentration (AID 624325);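 further: 0% = enzyme with DMSO only and 100% = wells lacking enzyme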", "conditions": "recombinant FAS-TE, OMFH fluorogenic substrate, at 15 µM, hits give high values"}
{"smiles": "O=C(NCCC1=CCCCC1)c1ccc(Cl)c([N+](=O)[O-])c1", "inhibition": "61.2% (active)"}
{"smiles": "O=C(NCCCCc1ccccc1)C1CC(c2ccc([N+](=O)[O-])cc2)=NO1", "note": "(stereo not drawn)", "inhibition": "59.7% (active)"}
{"smiles": "O=C(CC(c1ccccc1)c1ccccc1)NCC(O)c1ccc([N+](=O)[O-])cc1", "note": "(stereo not drawn)", "inhibition": "55.1% (active)"}
{"smiles": "Cc1ccc(S(=O)(=O)N2CC[C@H]3[C@@H](C2)C(=O)C[C@@H](c2ccccc2)N3S(=O)(=O)c2ccc(C)cc2)cc1", "inhibition": "13.8%"}
{"smiles": "COc1ccc2nc(Nc3nc4cc5c(cc4s3)OCCO5)sc2c1", "inhibition": "17.9%"}
{"smiles": "C/C(=N\\Nc1nc(N2CCOCC2)nc(N2CCOCC2)n1)c1ccc([N+](=O)[O-])cc1", "inhibition": "41.8% (active)"}
{"smiles": "COc1ccc(-c2nnc(SC(=O)N3c4ccccc4Sc4ccccc43)o2)cc1", "inhibition": "13.1%"}
{"smiles": "CCCCOC(=O)CNc1nnc(SCC(=O)OCC)[nH]c1=O", "inhibition": "51% (active)"}
{"smiles": "CC(=O)c1sc(N/N=C/c2ccc(C(C)C)cc2)nc1C", "inhibition": "19.8%"}
{"smiles": "Cc1ccc(S/C(=N\\S(=O)(=O)c2ccc(Cl)cc2)c2ccccc2)cc1", "inhibition": "29.6%"}
{"smiles": "O=S(=O)(Nc1cccc(-n2cnnn2)c1)c1cnc(Cl)c(Cl)c1", "inhibition": "68% (active)"}
{"smiles": "Cc1ccc(S(=O)(=O)c2nnn3c2nc(N2CCN(c4ccccn4)CC2)c2ccccc23)cc1", "inhibition": "25.4%"}
{"smiles": "CCOC(=O)c1ccc(NC(=O)c2nc[nH]c2C(=O)N[C@@H](CCCCNC(=O)OC(C)(C)C)C(=O)OC(C)(C)C)cc1", "inhibition": "57.3% (active)"}
{"smiles": "Cc1cccc(-n2c(SCC(=O)Nc3cccc(S(=O)(=O)NC4=NCCCCC4)c3)nc3ccccc3c2=O)c1C", "inhibition": "18.8%"}
{"smiles": "CCOC1=C2CN(S(=O)(=O)c3ccc(C)cc3)[C@H](c3cccs3)C[C@H]2[C@H]2C(=O)N(c3ccccc3)C(=O)[C@H]2C1", "inhibition": "33%"}
{"smiles": "O=C1[C@H]2[C@@H](c3ccc(F)cc3)N3C(=O)N(c4ccc(C(F)(F)F)cc4)C(=O)[C@@]3(Cc3ccccc3)[C@H]2C(=O)N1C1CCCCC1", "inhibition": "17.3%"}
{"smiles": "O=[N+]([O-])c1ccc(CN2CC(N3CCC(c4ccccc4)CC3)CS2(=O)=O)cc1", "note": "(stereo not drawn)", "inhibition": "22.4%"}
{"smiles": "O=C(OC1CCOC1=O)c1ccc(-c2nc3ccccc3s2)s1", "note": "(stereo not drawn)", "inhibition": "35.3%"}
{"smiles": "O=C(N/N=C/c1cc([N+](=O)[O-])ccc1O)/C(=C\\c1cccs1)NC(=O)c1ccccc1", "inhibition": "42.4% (active)"}
{"smiles": "O=C(c1ccc2c(c1)N(Cc1ccc(F)cc1)C(=O)c1ccccc1S2(=O)=O)N1CCN(c2ccccn2)CC1", "inhibition": "21.2%"}
{"smiles": "O=C(Nc1ccccc1Cl)/C(Cl)=C(\\Cl)S(=O)c1ccccc1", "note": "(stereo not drawn)", "inhibition": "76.4% (active)"}
{"smiles": "O=C(Nc1cccc(Cl)c1)c1cc([N+](=O)[O-])ccc1N1CCN(CCO)CC1", "inhibition": "66.5% (active)"}
{"smiles": "CC1(C)CC(=O)c2c(n(S(=O)(=O)c3ccccc3)c3ccc(NS(=O)(=O)c4ccccc4)cc23)C1", "inhibition": "19.9%"}
{"smiles": "O=C(Nc1cccc([N+](=O)[O-])c1)N1CCc2ccccc2C1", "inhibition": "65.8% (active)"}
{"smiles": "CCN1C(=O)[C@H]2[C@@H](c3ccc(SC4CCCCC4)c(OC)c3)N[C@@](Cc3ccccc3)(C(=O)OC)[C@H]2C1=O", "inhibition": "15.5%"}
{"smiles": "O=C(Nc1ccccc1)c1nnsc1S(=O)(=O)c1ccc(Cl)cc1", "inhibition": "72.3% (active)"}
{"smiles": "O=C1OCCN1C(=O)[C@H]1[C@H](c2ccc(Cl)cc2)C(c2cccc(Cl)c2)=NN1c1ccc(Br)cc1", "inhibition": "15.5%"}
{"smiles": "Cc1ccc(N2C(=O)C3C(c4ccccc4)(C2=O)C3(c2ccccc2)c2ccccc2)cc1", "note": "(stereo not drawn)", "inhibition": "4.09%"}
{"smiles": "Cc1nn(CCOc2ccc(Br)cc2)c(C)c1[N+](=O)[O-]", "inhibition": "36.2% (active)"}
{"smiles": "CCOc1ccc(Br)cc1S(=O)(=O)Nc1ccc(C(=O)OC(C)C(=O)N(C)c2ccccc2)cc1", "note": "(stereo not drawn)", "inhibition": "14.2%"}
{"smiles": "CCC(CC)COC(=O)C1=C(C)NC(=O)NC1c1ccc([N+](=O)[O-])cc1", "note": "(stereo not drawn)", "inhibition": "78.8% (active)"}
{"smiles": "CC(C)Oc1ccc(Cc2n[nH]c(=S)n2Cc2ccccc2)cc1Cl", "inhibition": "39.1% (active)"}
{"smiles": "COc1cc(-c2noc(C3CCCN(S(=O)(=O)c4cccc(Cl)c4)C3)n2)cc(OC)c1OC", "note": "(stereo not drawn)", "inhibition": "30.8%"}
{"smiles": "Cc1cccc(N=C2NC(=O)/C(=C/c3cn(C)c4ccccc34)S2)c1", "inhibition": "-6.27%"}
{"smiles": "COC(=O)c1cc(C(=O)NC(C)C2CC3CCC2C3)cc([N+](=O)[O-])c1", "note": "(stereo not drawn)", "inhibition": "59.5% (active)"}
{"smiles": "O=C1NC(Cc2ccccc2)c2nc3ccc(Br)cc3c(=O)n2-c2cc3ccccc3cc21", "note": "(stereo not drawn)", "inhibition": "30.7%"}
{"smiles": "COc1ccc(C2CC(c3ccccc3)=NN2C(=O)c2ccc(Cl)c([N+](=O)[O-])c2)cc1", "note": "(stereo not drawn)", "inhibition": "21.3%"}
{"smiles": "O=C(NCc1ccco1)/C(=C\\c1cccc([N+](=O)[O-])c1)NC(=O)c1ccco1", "inhibition": "71.9% (active)"}
{"smiles": "CC(C)c1ccc2c(c1)c(SC(C)(C)C)c(CC(C)(C)C(=O)O)n2Cc1ccc(Cl)cc1", "inhibition": "51.4% (active)"}
{"smiles": "Nc1c(-c2cccc(Cl)c2)cnn1-c1cccc([N+](=O)[O-])c1", "inhibition": "48.9% (active)"}
{"smiles": "CN(C)c1ccc(/C=C/C(=O)c2ccc(C(C)(C)C)cc2)cc1[N+](=O)[O-]", "inhibition": "33%"}
{"smiles": "Oc1c(Cl)cc(Cl)c(Cl)c1Cc1c(O)c(Cl)cc(Cl)c1Cl", "inhibition": "70.1% (active)"}
{"smiles": "O=[N+]([O-])c1cc(Br)c(O)c(/C=N/Nc2nc3ccccc3s2)c1", "inhibition": "16.1%"}
{"smiles": "Cc1ccc2c(c1)-c1c(ssc1=S)C(C)(C)N2C(=O)CN1C(=O)c2ccccc2C1=O", "inhibition": "2.45%"}
{"smiles": "CC(NC(=O)Nc1cccc([N+](=O)[O-])c1)c1ccc2c(c1)OCO2", "note": "(stereo not drawn)", "inhibition": "84.4% (active)"}
{"smiles": "O=C(Nc1ccc(OC(F)(F)F)cc1)c1ccc2c(c1)no[n+]2[O-]", "inhibition": "14.6%"}
{"smiles": "CC1(C(=O)NS(=O)(=O)c2ccc(C#N)cc2)CCN1C(=O)c1ccc(C2CCCCC2)cc1", "note": "(stereo not drawn)", "inhibition": "71.8% (active)"}
{"smiles": "CCOC1=C2[C@H]([C@H]3C(=O)N(c4ccccc4)C(=O)[C@H]3C1)[C@@H](c1ccccc1)N(S(=O)(=O)c1ccc(C)cc1)[C@H]2c1ccccc1", "inhibition": "32.3%"}
{"smiles": "O=C(Nc1ccc(C(F)(F)F)cc1)c1cccc(-n2cnnn2)c1", "inhibition": "65.5% (active)"}
{"smiles": "CCOC(=O)N1CCN(Cc2nc3ccc([N+](=O)[O-])cc3c(=O)n2-c2cccc(OC)c2)CC1", "inhibition": "76.1% (active)"}
{"smiles": "COc1ccc(S(=O)(=O)N2CCCCC2)cc1NC(=O)c1cc([N+](=O)[O-])ccc1N1CCOCC1", "inhibition": "25.8%"}
{"smiles": "Cc1sc2nc(-c3ccccc3F)oc(=O)c2c1C", "inhibition": "6.55%"}
{"smiles": "COc1ccc([C@@H]2[C@@H]3C(=O)N(C(C)(C)C)C(=O)[C@@H]3[C@]3(Cc4ccccc4)C(=O)N(c4cccc(Br)c4)C(=O)N23)cc1", "inhibition": "46.4% (active)"}
{"smiles": "COc1ccc(NS(=O)(=O)c2cc(NC(=O)/C=C/c3cc(OC)c(OC)c(OC)c3)ccc2N2CCCCC2)cc1", "inhibition": "19.7%"}
{"smiles": "COc1ccc([N+](=O)[O-])cc1NC(=O)c1ccc(N(Cc2ccccc2C)S(C)(=O)=O)cc1", "inhibition": "39.2% (active)"}
{"smiles": "CCCc1cc(-c2nc(-c3ccc(C)cc3)cs2)ccn1", "inhibition": "46.9%"}
{"smiles": "CC1=CC(=C(C#N)c2nc3ccccc3s2)C=C(C)N1c1ccc(F)cc1F", "inhibition": "-32.7%"}
{"smiles": "CCOc1ccc(Nc2nc(Cl)nc(N3CCN(c4ccc(OC)cc4)CC3)n2)cc1", "inhibition": "12.5%"}
{"smiles": "CC(=O)c1ccc(S(=O)(=O)N2CCN(c3nc4c(C)c(C)ccc4cc3C#N)CC2)cc1", "inhibition": "32.8%"}
{"smiles": "COCCNC(=O)CCCn1c(=O)c2ccccc2n(Cc2cccc([N+](=O)[O-])c2)c1=O", "inhibition": "37.5% (active)"}
{"smiles": "O=c1oc(-c2ccco2)nc2sc3c(c12)CCCCC3", "inhibition": "51% (active)"}
{"smiles": "Cc1cc(C(=O)COc2ccccc2[N+](=O)[O-])c(C)n1-c1cccc(S(=O)(=O)N2CCOCC2)c1", "inhibition": "21.2%"}
{"smiles": "CC(C)(C)NC(=O)NC(=O)COC(=O)Cc1ccc(Cl)cc1Cl", "inhibition": "68.1% (active)"}
